DT40 TDP1 CPT: growth inhibition of DT40 Tdp1-/-;hTDP1 cells with camptothecin (screen for TDP1 inhibitors); Potency, µM (top dose mostly 46.2 µM), inactives show top-dose activity change, negative = growth inhibition, hits mostly inhibitors; chicken DT40 Tdp1-/-;hTDP1 cells + 20 nM CPT, ATP luminescence, 48 h; 420,000 tested, 12% active; further: nearly all actives have a fitted effect of over 55% in size
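Chicken DT40 Tdp1-/- cells complemented with human TDP1, 400 cells/well, exposed to compounds plus 20 nM camptothecin for at least 48 h at 37 C; viability read as ATP content by CellTiter-Glo luminescence.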
Gal4-VP16 FLuc: inhibits Gal4-VP16 luciferase reporter, ROR gamma counter-screen; 310,000 tested, 3.5% active; Drosophila S2 Gal4-VP16 UAS-luciferase, luminescence, 20 h; Potency, µM (top dose mostly 53.6 µM), without a hit: at the top dose activity, negative = inhibition, usual class: inhibitors; AID 2546;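 further: Gal4-VP16 expression switched on by copper sulfate through the metallothionein promoter; nearly all actives have a fitted effect of over 50% in size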
RORgamma inh: inhibitors of mouse ROR gamma transcriptional activity | Drosophila S2 Gal4-RORgamma UAS-luciferase reporter, 20 h | Potency, µM (highest dose often 53.6 µM), for inactives: top-dose activity change, negative = inhibition, hits mostly inhibitors | 310,000 tested, 5.4% active | AID 2551; further: nearly all actives have a fitted effect of over 60% in size
Target sequence (P51450 whole entry, looked up, the tested form may be a part): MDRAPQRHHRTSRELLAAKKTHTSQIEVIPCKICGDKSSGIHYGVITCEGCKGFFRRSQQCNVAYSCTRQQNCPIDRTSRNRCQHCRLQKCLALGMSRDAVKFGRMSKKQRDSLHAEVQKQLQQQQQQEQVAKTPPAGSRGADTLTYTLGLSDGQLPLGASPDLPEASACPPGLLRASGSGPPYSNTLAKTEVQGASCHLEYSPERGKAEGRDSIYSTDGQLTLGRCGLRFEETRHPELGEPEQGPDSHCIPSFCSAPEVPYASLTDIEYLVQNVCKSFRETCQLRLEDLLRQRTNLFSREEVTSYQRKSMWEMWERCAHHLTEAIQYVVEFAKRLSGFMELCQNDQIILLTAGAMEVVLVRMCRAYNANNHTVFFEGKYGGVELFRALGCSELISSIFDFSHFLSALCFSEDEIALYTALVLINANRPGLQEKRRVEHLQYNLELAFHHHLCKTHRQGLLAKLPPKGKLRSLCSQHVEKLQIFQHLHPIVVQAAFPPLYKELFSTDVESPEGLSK
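Schneider cells (Drosophila), stable Gal4 DBD–ROR gamma + UAS-luc; 1 hr cmpd preincubation; Cu2+ induction 700 uM final; 20 hr ambient; luminescence.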
DT40 TDP1 no CPT: qHTS for Inhibitors of human tyrosyl-DNA phosphodiesterase 1 (TDP1): qHTS in cells in absence of CPT; DT40 Tdp1-/- hTDP1 cells, no CPT, ATP luminescence, 48 h; Potency, µM (doses to about 46.2 µM), inactives show top-dose activity change, negative = growth inhibition, usual class: inhibitors; 420,000 tested, 15% active; AID 686978, 2013; further: nearly all actives have a fitted effect of over 55% in size
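Chicken DT40 Tdp1-/- cells stably complemented with human TDP1 were seeded at 400 cells/well with DMSO in place of 20 nM camptothecin. After compound pinning, cells grew at least 48 hr at 37 °C; viability read by CellTiter-Glo luminescence.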
TDP1 block: inhibitors of human tyrosyl-DNA phosphodiesterase TDP1; 350,000 tested, 0.28% active; recombinant TDP1, AlphaScreen DNA substrate cleavage; Potency, µM (top dose mostly 130 µM), for the others: at the top dose activity change, negative = inhibition, actives largely listed as inhibitors; further: nearly all actives have a fitted effect of over 40% in size
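Recombinant E. coli-expressed Tdp1 (1 nM) preincubated with compound 15 min at RT, then 5'-biotin/3'-phosphotyrosine-FITC DNA substrate (15 nM) added for 5 min. AlphaScreen beads (10 ug/ml) added, 10 min RT; tyrosine-FITC cleavage read as signal loss.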
* = called active by the depositor; ? = inconclusive; nt = not tested or not shown; [ ] = another dose, or the depositor's remark. Shown are actives, neighbours in structure and some others; about 19% of the full set was active somewhere. The call rests on the fitted dose curve; in most records, active means well fitted curve in the direction sought with a large enough effect; inconclusive means small, poorly fitted or top-dose-only effect, or another doubt; inactive means no such curve, though single readings can be large; an effect the other way counts as inactive or inconclusive. On the % scale 0 is the no-effect control and ±100 the full control effect; potency means the concentration at half of the fitted maximal effect.

SMILES	DT40 TDP1 CPT	Gal4-VP16 FLuc	RORgamma inh	DT40 TDP1 no CPT	TDP1 block
Cc1[nH]c2ccccc2c(=O)c1SC(F)(F)C(F)C(F)(F)F (configuration not stated)	-17%	5%	20%	?	6%
Cn1c(CO)cnc1SCc1ccc([N+](=O)[O-])cc1	-19%	-3%	18%	?	8%
Cc1nn(-c2ccccc2)c(Cl)c1/C=C1\C(=O)N(C)C(=S)N1C	?	-5%	36%	15µM*	6%
CCCCN(C)CCCNC(=O)CS(=O)Cc1nc(-c2ccc(OC)c(OC)c2)oc1C (configuration not stated)	6%	-3%	-13%	-7%	2%
COc1ccc(CNC(=O)c2cc(-c3ccc(OC)cc3)nc3n[nH]c(-c4cccc([N+](=O)[O-])c4)c23)cc1	-4%	nt	nt	-20%	0%
COc1ccc(C(=O)N(Cc2ccc(N(C)C)cc2)Cc2ccco2)cc1Cl	16µM*	nt	nt	15µM*	15%
Cc1cccc(S(=O)(=O)N2CN(Cc3ccco3)c3nc4ccccc4nc32)c1	18µM*	6%	?	?	6%
O=C(CSc1nnnn1-c1cccc2c1CCCC2)N1CCCC1	16µM*	?	25%	23µM*	1%[56.1 µM]
NNC(=O)c1ccc(COc2ccc3c(c2)CCC3)cc1	-29%	-29%	?	?	5%
CCC(CC)C(=O)NCCc1cc2ccc(C)cc2[nH]c1=O	-1%	2%	-17%	-26%	0%
FC(F)(F)c1ccc(Sc2nnc(-c3cccs3)n2CC2CCCO2)nc1 (configuration not stated)	-16%	-1%[0.365 µM]	24%	-13%	5%
COc1ccc(-c2cn(-c3ccc(C)c(C)c3)c(=S)[nH]2)cc1OC	-23%	13µM*	?	16µM*	nt
COc1ccc(NC(=O)/C(C#N)=C\C=C\c2ccco2)cc1	8.2µM*	?	-34%	2.9µM*	3%
CC(/C=N/O)Cc1ccc2c(c1)OCO2 (configuration not stated)	?	-11%	1%	-3%	2%
CCN(CC)S(=O)(=O)c1ccc(OC)c(NS(=O)(=O)c2cccc(C(=O)O)c2)c1	-8%	-1%	4%	1%	-4%
COc1cccc(CNC(=O)COc2ccc(C(=O)c3ccccc3)cc2)c1	?	14%	-7%	16µM*	nt
O=C(CSc1nc(-c2ccco2)cc(C(F)(F)F)n1)Nc1cccnc1	?	3%	-12%	21µM*	-4%
CCn1c(SCC(=O)N=Nc2c(O)[nH]c3ccccc23)nnc1-c1ccc(C(C)(C)C)cc1	nt	-5%	-11%	nt	8%
COc1cc2sc3ccc(-c4ccc(CN5CCOCC5)cc4)cc3c(=O)c2cc1OC	18µM*	nt	nt	13µM*	2%
CCC1CCc2nc3sc(C(=O)Nc4ccc(C)cc4)c(N)c3cc2C1 (configuration not stated)	12µM*	nt	nt	7.3µM*	nt
S=C1NC2(CCS1)Oc1ccccc1C1CC(c3ccccc3)=NN12 (configuration not stated)	nt	13%	-1%	nt	nt
COc1ccc(C(=O)N2CCCC(c3cc(C(=O)NCc4ccc(F)cc4)no3)C2)cc1 (configuration not stated)	15µM*	nt	nt	?	nt
COc1ccc(NC(=S)NCCc2c[nH]c3ccc(OC)cc23)c(OC)c1	?	?	14µM*	?	10%
CC1CC2(CCCCC2)Nc2ccc3ccccc3c21 (configuration not stated)	21µM*	-1%	?	?	2%
Cc1sc2nc(CSC(C)C(=O)Nc3ccc(C(N)=O)cc3)[nH]c(=O)c2c1C (configuration not stated)	-6%	nt	nt	-4%	nt
SMILES	DT40 TDP1 CPT	Gal4-VP16 FLuc	RORgamma inh	DT40 TDP1 no CPT	TDP1 block
Cc1ccc(S(=O)(=O)N2CCC(C(=O)Nc3nnc(-c4ccc(F)cc4)s3)CC2)cc1	-2%	-1%	-15%	?	-1%
CCN(CC)c1ccc(NC(=O)CSc2n[nH]c(-c3ccco3)n2)cc1	?	nt	nt	23µM*	-4%
COc1ccccc1-c1cccc([C@@H]2C[C@H]3[C@H](CON3C)CN2Cc2ccccc2)c1	?	nt	nt	21µM*	nt
CCCCNC(=O)C1(C)CCCCN1Cc1ccc(-c2ccccc2)cc1 (configuration not stated)	13µM*	nt	nt	8.2µM*	nt
COC(=O)Cn1cc(/C=N/NC(=O)c2ccc(C#N)cc2F)c2ccccc21	-12%	-2%	10µM*	-7%	5%
Oc1cccc(/C=N/N2CCN(C3c4ccccc4-c4ccccc43)CC2)c1	?	-8%	4%	?	7%
O=C(CCC1N=C2c3ccccc3N=C(SCc3ccc(F)cc3)N2C1=O)N1CCN(c2ccccc2)CC1 (configuration not stated)	?	nt	nt	26µM*	10%
CCOC(=O)C1(CCOc2ccccc2)CCN(CC=C(C)C)CC1	?	-3%	-13%	?	nt
COc1ccc(/C=C2\SC(=S)N(CCCC(=O)N3CCN(C)CC3)C2=O)cc1OC	-25%	nt	nt	-10%	nt
O=C(CN1CCN(Cc2ccc3c(c2)OCO3)CC1)Nc1cc(S(=O)(=O)N2CCCC2)ccc1Cl	?	0%	-1%	16µM*	4%
Cc1cccc(/C=C(\c2nc3ccccc3[nH]2)S(=O)(=O)c2ccccc2)c1	4.1µM*	-78%	?	2.6µM*	-2%
O=C(CSc1nnc(C2CCCCC2)n1Cc1ccccc1)NCc1ccco1	16µM*	6%	33%	16µM*	1%
COc1ccc(OCc2nn3c(Cn4cnc5ccccc54)nnc3s2)cc1	21µM*	-18%	38%	?	1%
CCCn1c2ccccc2c2nnc(SCC(=O)Nc3ncccn3)nc21	26µM*	-11%	17%	?	-5%
CCOc1ccc(S(=O)(=O)N2c3ccccc3CC2C)cc1 (configuration not stated)	0.65µM*	?	-25%	0.92µM*	-2%
CCOC(=O)CC1(C)N(S(=O)(=O)c2ccc(C)cc2)c2ccccc2N1S(=O)(=O)c1ccc(C)cc1	?	nt	nt	15µM*	nt

Screening data (PubChem)
